In PubChem BioAssay (Tox21):
Where “and” joins values, the source holds several entries; their conditions need not be identical. Equal entries are not always repeated. Results filed as inconclusive are left out. Where a structure was tested more than once in an assay, its records may differ in their call. Calls of active or inactive are those of the source. Unless noted, calls come from the whole dose curve; as a rule, active = well fitted curve in the direction sought with a large enough effect in the repeat runs; inconclusive = weak or mixed curves; inactive = no such curve, though single readings can be large; an effect the other way counts as inactive or inconclusive.

Legend:
[1] = qHTS assay to identify small molecule antagonists of the glucocorticoid receptor (GR) signaling pathway - cell viability counter screen (AID 720693); note: nearly all actives have a fitted effect of over 55% in size
[2] = qHTS assay for identifying genotoxic compounds that show differential cytotoxicity against isogenic chicken DT40 cell lines with known DNA damage response pathways - wild type cell line (AID 743012); note: nearly all actives have a fitted effect of over 60% in size; note: potency is the fitted concentration of half-maximal effect
Outline: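 Viability of DNA repair-proficient chicken DT40 cells was assessed by CellTiter-Glo luminescence following 40 h compound exposure at 37 C/5% CO2.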

[3] = qHTS assay for identifying genotoxic compounds that show differential cytotoxicity against isogenic chicken DT40 cell lines with known DNA damage response pathways - Rev3 mutant cell line (AID 743014); note: nearly all actives have a fitted effect of over 55% in size; note: potency is the fitted concentration of half-maximal effect
[4] = qHTS assay for identifying genotoxic compounds that show differential cytotoxicity against isogenic chicken DT40 cell lines with known DNA damage response pathways - Rad54/Ku70 mutant cell line (AID 743015); note: nearly all actives have a fitted effect of over 60% in size; note: potency is the fitted concentration of half-maximal effect
[5] = qHTS assay to identify small molecule antagonists of the androgen receptor (AR) signaling pathway - cell viability counter screen (AID 743033; note: nearly all actives have a fitted effect of over 45% in size; note: potency is the fitted concentration of half-maximal effect)
[6] = biological target: Androgen receptor (Homo sapiens) (UniProt P10275); experiment: qHTS assay to identify small molecule agonists of the androgen receptor (AR) signaling pathway (AID 743036; active = well fitted activation curve with a large enough effect in the signal ratio in the repeat runs, with a control signal flat, not every such curve was filed as active; the % refers to the signal ratio)
Outline: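 AR-UAS-bla HEK293 cells, plated 4 h before dosing, were treated with compound for 16 h at 37C. beta-Lactamase reporter read after 2 h with LiveBLAzer B/G FRET substrate at room temperature.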

[7] = biological target: Androgen receptor (Homo sapiens) (UniProt P10275); experiment: qHTS assay to identify small molecule agonists of the androgen receptor (AR) signaling pathway using the MDA cell line (AID 743040; note: nearly all actives have a fitted effect of over 20% in size; note: potency is the fitted concentration of half-maximal effect)
Outline: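 Stable MMTV-luciferase reporter in MDA-kb2 cells; note the promoter carries GR as well as AR response elements. 16 h compound treatment, 37C, 0% CO2; ONE-Glo luminescence endpoint.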

[8] = qHTS assay to identify small molecule antagonists of the androgen receptor (AR) signaling pathway using the MDA cell line - cell viability counter screen (AID 743041; note: nearly all actives have a fitted effect of over 45% in size; note: potency is the fitted concentration of half-maximal effect)
Outline: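 Using the breast carcinoma line MDA-kb2 AR-luc, test chemicals were co-incubated with R1881 for 16 h; CellTiter-Fluor reagent, added at 15.5 h, provided a fluorescence measure of live cells.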

[9] = biological target: Androgen receptor (Homo sapiens) (UniProt P10275); experiment: qHTS assay to identify small molecule antagonists of the androgen receptor (AR) signaling pathway using the MDA cell line (AID 743042; note: nearly all actives have a fitted effect of over 55% in size; note: potency is the fitted concentration of half-maximal effect)
Outline: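 Antagonist mode: compounds plus R1881 agonist added to MDA-kb2 AR-luc cells, incubated 16 h at 37C. Luciferase reporter luminescence quantified, with multiplexed CellTiter-Fluor readout for cell viability.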

[10] = biological target: Androgen receptor (Homo sapiens) (UniProt P10275); experiment: qHTS assay to identify small molecule antagonists of the androgen receptor (AR) signaling pathway (AID 743035; active = well fitted inhibition curve with a large enough effect in the signal ratio in the repeat runs, not every such curve was filed as active; the % refers to the signal ratio)
Outline: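 Reporter HEK293 cells were exposed to compounds and R1881 overnight (16 h, 37C); beta-lactamase activity was then quantified by FRET fluorescence.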

Measured: Potency

Sequence of Androgen receptor (Homo sapiens) (P10275 whole entry, looked up): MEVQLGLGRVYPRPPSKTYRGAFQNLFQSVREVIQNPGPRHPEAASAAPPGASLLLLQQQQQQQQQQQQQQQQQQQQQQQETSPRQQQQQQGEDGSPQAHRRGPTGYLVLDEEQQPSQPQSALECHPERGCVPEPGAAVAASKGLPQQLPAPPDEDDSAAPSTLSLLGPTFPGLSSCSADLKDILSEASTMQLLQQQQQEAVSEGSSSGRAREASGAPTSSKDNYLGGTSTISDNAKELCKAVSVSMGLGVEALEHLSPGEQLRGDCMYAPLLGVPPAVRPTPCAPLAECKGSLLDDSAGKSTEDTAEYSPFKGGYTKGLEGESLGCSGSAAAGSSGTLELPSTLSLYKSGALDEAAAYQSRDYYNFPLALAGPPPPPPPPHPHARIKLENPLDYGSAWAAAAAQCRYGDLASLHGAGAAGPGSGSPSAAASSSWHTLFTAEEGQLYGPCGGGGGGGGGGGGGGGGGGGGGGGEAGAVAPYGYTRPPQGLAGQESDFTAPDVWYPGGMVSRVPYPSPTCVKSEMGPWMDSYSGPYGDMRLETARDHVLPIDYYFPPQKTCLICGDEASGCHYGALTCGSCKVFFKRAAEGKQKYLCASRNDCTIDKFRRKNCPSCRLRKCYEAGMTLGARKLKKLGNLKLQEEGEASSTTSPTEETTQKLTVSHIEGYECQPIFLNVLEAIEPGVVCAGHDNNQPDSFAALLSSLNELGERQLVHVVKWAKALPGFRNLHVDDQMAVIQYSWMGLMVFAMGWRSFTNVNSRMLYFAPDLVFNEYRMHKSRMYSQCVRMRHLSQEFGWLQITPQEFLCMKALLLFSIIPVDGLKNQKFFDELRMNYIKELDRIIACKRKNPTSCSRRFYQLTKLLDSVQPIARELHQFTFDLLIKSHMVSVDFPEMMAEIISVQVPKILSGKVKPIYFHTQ

Cl/C=C\C[N+]12CN3CN(CN(C3)C1)C2
active: [2] 48.6 µM | [3] 30.6 µM | [4] 43.3 µM
not listed: [10]
inactive: all other assays above

Cc1ccc(-c2c(Cl)nc(C#N)n2S(=O)(=O)N(C)C)cc1
inactive: [1] | [7]
active: [2] 61.1 µM | [3] 61.1 µM | [4] 61.1 µM | [5] 43.6 µM | [9] 54.4 µM

BrCC(Br)C1CCC(Br)C(Br)C1 (configuration not stated)
active: [7] 1.36 µM
inactive: all other assays above

Brc1ccccc1
inactive: all assays above

Clc1ccc(C(OCCN2CCCCC2)c2ccccc2)cc1 (configuration not stated)
active: [2] 3.59 µM | [3] 11.4 µM | [4] 10.1 µM
inactive: [1]

CCCCN=C=O
inactive: [1] | [2] | [3] | [4] | [5] | [8]

O=NN1CCCCCC1
inactive: all assays above

COP(=S)(OC)Oc1ccc([N+](=O)[O-])cc1Cl
not listed: [6] | [8] | [10]
inactive: all other assays above

CN1C[C@H](CNC(=O)OCc2ccccc2)C[C@@H]2c3cccc4c3c(cn4C)C[C@H]21
active: [2] 5.96 µM | [3] 8.41 µM | [4] 8.41 µM
inactive: [1]

CCCCCCCCCCOC(=O)c1ccccc1C(=O)OCCCCCCCCCC
not listed: [9] | [10]
inactive: all other assays above

CN(N=O)c1ccc([N+](=O)[O-])cc1
inactive: [1] | [2] | [3] | [4] | [5] | [8]

CCn1cc[n+](C)c1
inactive: [1] | [2] | [3] | [4] | [5] | [8]

O=C=Nc1ccc(Cl)cc1
inactive: [1] | [5] | [8]
active: [2] 27.3 µM | [3] 54.5 µM | [4] 27.3 µM

CCOP(=S)(OCC)SCSCC
inactive: [1] | [5] | [8]
active: [2] 54.5 µM | [3] 27.3 µM | [4] 48.6 µM

O=Cc1ccc2c(c1)OCO2
inactive: [1] | [2] | [3] | [4] | [5] | [8]

CCC(Br)(CC)C(=O)NC(N)=O
active: [3] 54.5 µM
inactive: [1] | [2] | [4] | [5] | [8]

CC(=O)C(C)(C)C
active: [2] 45 µM | [3] 3.18 µM | [4] 4.01 µM
inactive: [1] | [5] | [8]

C(=NC1CCCCC1)=NC1CCCCC1
inactive: [1] | [5] | [8]
inactive and 3.06 µM (active): [4]
inactive and 15.4 µM (active): [2]
inactive and 21.7 µM (active): [3]

CNC(C)Cc1ccccc1OC (configuration not stated)
inactive: [1] | [2] | [3] | [4] | [5] | [8]

CCOC(=O)CBr
inactive: [1] | [2] | [3] | [4] | [5] | [8]

CCOP(=S)(OCC)SCn1nnc2ccccc2c1=O
active: [2] 7.7 µM | [3] 7.7 µM | [4] 9.69 µM | [5] 24.5 µM | [8] 61.1 µM
inactive: [1]

O=C(NC(=O)c1c(F)cccc1F)Nc1ccc(OC(F)(F)C(F)OC(F)(F)F)c(Cl)c1 (configuration not stated)
inactive: [1] | [5] | [8]
active: [2] 6.68 µM | [3] 4.22 µM | [4] 1.06 µM

CCOP(=O)(OCC)Oc1ccc([N+](=O)[O-])cc1
inactive: [1] | [2] | [3] | [4] | [5] | [8]

CCOP(=O)(OCC)O/C(=C/Cl)c1ccc(Cl)cc1Cl
active: [2] 11.9 µM and 15.4 µM | [3] 23.7 µM and 27.3 µM | [4] 23.7 µM and 27.3 µM
inactive: [1] | [5] | [8]

O=[N+]([O-])c1ccccc1CCl
inactive: [1] | [2] | [3] | [4] | [5] | [8]

O=C1CN=C(c2ccccc2)c2cc(Cl)ccc2N1CC1CC1
inactive: [1] | [5] | [8]
active: [2] 18.8 µM | [3] 29.8 µM and 64.2 µM | [4] 26.6 µM

O=[Se]=O
active: [2] 0.541 µM | [3] 0.341 µM | [4] 0.242 µM | [8] 19.2 µM
inactive: [1] | [5]
